# Screening data (PubChem)
# Compounds with a hit are over-represented: about 3.1% of the library has one in this group of screens.
# uPA surface inh: blocks generation of uPA at the cell surface; 330,000 tested, 0.31% active; Potency, µM (highest dose often 38.3 µM), without a hit: top-dose activity change, negative = inhibition, most hits filed as inhibitors; cell surface uPA generation assay, qHTS; AID 540303; active = well fitted inhibition curve with a large enough effect; inconclusive = small, poorly fitted or top-dose-only effect; inactive = no such curve, though single readings can be large or run the other way; tested in mouse RAW 264.7 cells; also: potency is read from the fitted curve at half-maximal effect; % is scaled to controls: 0 for no effect and ±100 for the full control effect; nearly all actives have a fitted effect of over 55% in size
# TSHR antag: blocks TSH signaling through the human TSH receptor; TSHR-expressing cells, TSH-stimulated cAMP HTRF, 2 h; hits give low values; 330,000 tested, 0.2% active; AID 504810; P16473; activity change, negative = inhibition, % at 11.5 µM;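 active = activity change below a set negative limit, meaning inhibition stronger than a set level, cut at about -70% in these data; inconclusive = activity change between two set negative limits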; also: % is scaled to controls: 0 for no effect and ±100 for the full control effect
#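 Read-out is FRET at 665 nm (cryptate excitation 337 nm) from a cryptate-tagged anti-cAMP antibody, competed by cell cAMP against cAMP-d2. Compounds are tested on freshly harvested TSHR cells challenged with 4nM TSH (EC80) for 2 hours at 37 deg C.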
# TSG101-PTAP inh: blocks PTAP/TSG101 interaction to inhibit HIV-1 budding. Potency, µM (series often up to 115 µM), for the others: top-dose activity change, negative = inhibition, hits mostly inhibitors. Fluorescence polarization, FITC-PTAP peptide / Tsg101 binding. 340,000 tested, under 10 active. Q99816. AID 493005; active = well fitted inhibition curve with a large enough effect in the main read-out, with a control signal flat, not every such curve was filed as active; inconclusive = small, poorly fitted or top-dose-only effect, or effect the other way, or a change in a side signal; inactive = no such curve, though single readings can be large or run the other way; also: potency is read from the fitted curve at half-maximal effect; % of control where 0% means no effect
# Target sequence (Q99816 whole entry, looked up): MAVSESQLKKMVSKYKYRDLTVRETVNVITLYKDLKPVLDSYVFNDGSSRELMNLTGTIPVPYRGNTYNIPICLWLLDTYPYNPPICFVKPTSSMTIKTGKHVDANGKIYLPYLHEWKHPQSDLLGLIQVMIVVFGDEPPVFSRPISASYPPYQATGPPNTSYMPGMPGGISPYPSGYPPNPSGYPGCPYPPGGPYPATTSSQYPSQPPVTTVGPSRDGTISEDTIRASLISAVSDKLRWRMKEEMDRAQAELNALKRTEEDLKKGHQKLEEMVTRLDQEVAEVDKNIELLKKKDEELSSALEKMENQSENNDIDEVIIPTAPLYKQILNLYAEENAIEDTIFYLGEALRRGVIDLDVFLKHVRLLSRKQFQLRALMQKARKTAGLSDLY
#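 Compounds were pin-transferred onto Tsg101 binding domain (10 uM final) in HEPES pH 7.5 buffer, then FITC-PTAP peptide was added at 50 nM final. After 20 min at RT, polarization reported peptide displacement across a qHTS concentration series.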
# VDR inhibitor: inhibitors of human vitamin D receptor. P11473. VDR-SRC2-3 peptide fluorescence polarization, 2 h. Potency, µM, for the others: max response, negative = inhibition, usual class: inhibitors. 400,000 tested, 0.93% active. AID 504847; also: potency is read from the fitted curve at half-maximal effect; % is scaled to controls: 0 for no effect and ±100 for the full control effect
#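 Measured by FP: displacement of SRC2-3 coactivator peptide from VDR by library compounds, following a two-hour ambient incubation.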
# PLK1 PBD block: PLK1 (human) polo-box domain binding inhibition; AID 720504; Potency, µM, without a hit: max response, negative = inhibition, actives largely listed as inhibitors; P53350; Plk1 PBD binding of FITC phosphopeptide, fluorescence polarization; 360,000 tested, 2.8% active; also: potency is read from the fitted curve at half-maximal effect; series mostly up to about 57 µM; % is scaled to controls: 0 for no effect and ±100 for the full control effect; nearly all actives have a fitted effect of over 65% in size
# * = called active by the depositor; u = inconclusive; x = no result given. Unless noted, calls follow the shape of the dose curve; as a rule, active = well fitted curve in the direction sought with a large enough effect; inconclusive = small, poorly fitted or top-dose-only effect, or another doubt; inactive = no such curve, though single readings can be large; an effect the other way counts as inactive or inconclusive.
SMILES,uPA surface inh,TSHR antag,TSG101-PTAP inh,VDR inhibitor,PLK1 PBD block
O=C(C#Cc1ccccc1)c1ccc([N+](=O)[O-])cc1,-9%,-25,0%,14µM*,0.47µM*
COc1cccc(/C=N/NC(=O)CSc2cccc3cccnc23)c1,u,-4,-6%,-18%,u
O=C(c1cccs1)N1CCN(C/C=C/c2ccccc2)CC1,0%,5,-5%,-1%,2%
CCOC(=O)c1c(-c2cccc([N+](=O)[O-])c2)csc1NC(=O)CCCOc1ccccc1OC,11%,-9,-4%,5%,30µM*
O=C(N/N=C/c1ccc2c(c1)OCO2)c1ccccn1,u,3,-10%,-7%,-8%
COc1ccc(C(=O)/C=C/c2ccc(OCc3ccccc3)cc2)cc1CSCC(=O)O,-10%,1,0%,u,24µM*
O=C(CCCc1ccccc1)Nc1ccccc1[N+](=O)[O-],3%,0,0%,20µM*,3.4µM*
CCNc1nc(NCC)n2c(SCC(=O)Nc3ccc(NC(C)=O)cc3)nnc2n1,5%,23,0%,-4%,-5%
O=C(CCC1CCCN(C(=O)C2=CCCC2)C1)N1CCN(c2ccccn2)CC1 (stereo not drawn),0%,4,-5%,-22%,-27%
COc1cccc(NC(=O)Nc2nnc(Cc3ccccc3F)s2)c1,-8%,-1,-1%,-6%,-15%
COc1ccc(NC(=O)C2=C(C)Nc3nc(SCc4ccccc4)nn3C2c2cc(OC)ccc2OC)cc1 (stereo not drawn),x,x,x,8%,x
CCCc1cc(CN2CCOCC2)c(O)c(CN2CCOCC2)c1O,0%,x,0%,22µM*,6.7µM*
O=C(Cn1sc2ccccc2c1=O)Nc1ccc(Cl)cc1,x,x,x,x,5.3µM*
N#C/C(=C\c1ccc(O)c([N+](=O)[O-])c1)c1nc2ccccc2s1,-3%,u,-1%,u,24µM*
CC1C=CCC2C(=O)N(c3cccc(C(=O)NCCc4ccccc4)c3)C(=O)C12 (stereo not drawn),5%,-13,-8%,20%,-20%
O=C(/C=C/c1cccc([N+](=O)[O-])c1)NCc1ccc2c(c1)OCO2,-5%,-4,-7%,1%,-5%
O=C(Nc1cccc(OC(F)(F)F)c1)C1Cc2c(-c3ccco3)ccnc2O1 (stereo not drawn),x,x,x,x,-4%
O=C(CCc1ccccc1)NC(NC(=S)Nc1ccc(Cl)cc1)C(Cl)(Cl)Cl (stereo not drawn),-3%,-22,1%,0%,30µM*
CCn1cc(CN2CCC(C(=O)Nc3cccc(-c4cccc(F)c4)c3)CC2)cn1,-5%,4,-1%,8%,-6%
O=C(N/N=C\CCc1ccccc1)c1ccco1,0%,1,-1%,u,15µM*
CCOc1cc(/C=C2\CCCc3c2nc2ccccc2c3C(=O)O)ccc1OC,-5%,0,-1%,-22%,3µM*
CCOc1ccc(OCCSc2nc(C)cc(=O)[nH]2)cc1,-1%,13,-2%,-25%,3.4µM*
O=C(NCc1ccccc1)NC1(C(=O)N2CCN(c3ncccn3)CC2)CCCCC1,13%,-6,-6%,-2%,27µM*
COc1cc(/C=C(\C#N)C(=O)Nc2cccc(C(=O)O)c2)ccc1OCc1ccc(Cl)cc1,-6%,-23,-4%,-13%,-26%
CC(C)c1nn2c(=O)cc(COC(=O)c3ccccc3NC(=O)c3cccc(Cl)c3)nc2s1,x,x,x,4%,x
SMILES,uPA surface inh,TSHR antag,TSG101-PTAP inh,VDR inhibitor,PLK1 PBD block
COc1cccc(C(=O)NCCS(=O)(=O)N2CC(C)CC(C)C2)c1 (stereo not drawn),-4%,6,-1%,u,-2%
O=c1[nH][nH]c2c1[C@H](c1ccc(F)cc1)O[C@H](CCC(F)(F)F)C2,x,x,x,x,7.5µM*
COc1ccccc1NC(=O)Cn1c(=O)n(-c2cccc(C)c2)c(=O)c2c1c1cc(C)ccc1n2C,x,x,x,8%,x
Cc1ccc(CNc2ccc(O)cc2)cc1,2%,-7,1%,20µM*,u
CC(=O)c1cccc(Nc2nn(-c3ccc(OC(F)(F)F)cc3)nc2C(C)=O)c1,x,x,x,-2%,x
O=C(c1ccco1)N1CCN(/C=C2\Nc3ccccc3C(=O)N2c2ccc(F)cc2)CC1,x,x,x,1%,x
COc1cc(/C=N/NC(=O)/C(=C/c2ccccc2)CCO)ccc1O,-2%,2,-1%,-12%,-3%
COc1ccc(-c2noc(-c3nnn(-c4ccc(C(C)C)cc4)c3C)n2)cc1OC,x,x,x,-2%,x
